In the supplement of paper PMC12350171:
Counter-ions that a name gives are not always drawn. A number with no mark means an inactive call.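 The calls were made as follows: active = AUC significantly below DMSO controls by Student t-fit with adjusted P under 0.01; inactive = not significantly reduced.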

Test system: Haemophilus parainfluenzae
Assay: growth AUC normalised to DMSO control (fraction of control); higher = less growth inhibition, active = hit call of the paper
Details: 20 µM
Method in brief: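 Hemin and NAD were added to the medium for Haemophilus parainfluenzae. All pathogens, after two anaerobic passages, were inoculated at a starting OD578 of 0.01 into pre-reduced mGAM plates with 20 μM compound and 1% DMSO under breathable seals, and OD578 was read hourly for 24 h in three biological replicates. AUC of each growth curve was obtained with the trapezoidal rule up to the exponential-to-stationary transition and normalised to DMSO controls from the same plate.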

CN[C@@H]1[C@H](O[C@H]2[C@H](O[C@H]3[C@H](O)[C@@H](O)[C@H](NC(=N)N)[C@@H](O)[C@@H]3NC(=N)N)O[C@@H](C)[C@]2(O)CO)O[C@@H](CO)[C@H](O)[C@H]1O [Dihydrostreptomycin sulfate]
growth AUC normalised to DMSO control: 0.0409 (active)

CC1=Nc2ccc(Cl)cc2S(=O)(=O)N1 [Diazoxide]
growth AUC normalised to DMSO control: 1.05

Nc1ccc(O)c(C(=O)O)c1 [Mesalamine]
growth AUC normalised to DMSO control: 1.05

NC(=O)c1cnccn1 [Pyrazinamide]
growth AUC normalised to DMSO control: 0.979

CN1C(=O)OC(C)(C)C1=O [Trimethadione]
growth AUC normalised to DMSO control: 0.975

CC(=O)N(CC(C)C(=O)O)c1c(I)cc(I)c(N)c1I (stereo not given) [Iocetamic acid]
growth AUC normalised to DMSO control: 0.965

Nc1ccc(S(N)(=O)=O)cc1 [Sulfanilamide]
growth AUC normalised to DMSO control: 0.997

CCCCN(CCCC)CCCOC(=O)c1ccc(N)cc1 [Butacaine]
growth AUC normalised to DMSO control: 0.998

Nc1ccc(C(=O)O)c(O)c1 [Aminosalicylic acid]
growth AUC normalised to DMSO control: 1.09

CC(C)NNC(=O)c1ccncc1 [Iproniazide phosphate]
growth AUC normalised to DMSO control: 1.04

CC12CC3CC(C)(C1)CC(N)(C3)C2 [Memantine hydrochloride]
growth AUC normalised to DMSO control: 0.986

CCC(NC(C)C)C(O)c1ccc(O)c(O)c1 (stereo not given) [Isoetharine mesylate salt]
growth AUC normalised to DMSO control: 1.01

CN[C@H]1CC[C@@H](c2ccc(Cl)c(Cl)c2)c2ccccc21 [Sertraline]
growth AUC normalised to DMSO control: 0.929

O=C1Nc2ccc(Cl)cc2[C@@](C#CC2CC2)(C(F)(F)F)O1 [Efavirenz]
growth AUC normalised to DMSO control: 0.991

C[C@H](O)C(=O)Nc1c(I)c(C(=O)NC(CO)CO)c(I)c(C(=O)NC(CO)CO)c1I [Iopamidol]
growth AUC normalised to DMSO control: 1.07

CC1COc2c(N3CCN(C)CC3)c(F)cc3c(=O)c(C(=O)O)cn1c23 (stereo not given) [Ofloxacin]
growth AUC normalised to DMSO control: 0.0492 (active)

NC(CO)C(=O)NNCc1ccc(O)c(O)c1O (stereo not given) [Benserazide hydrochloride]
growth AUC normalised to DMSO control: 1.05

CN[C@H](CC(C)C)C(=O)N[C@H]1C(=O)N[C@@H](CC(N)=O)C(=O)N[C@H]2C(=O)N[C@H]3C(=O)N[C@H](C(=O)N[C@H](C(=O)O)c4cc(O)cc(O)c4-c4cc3ccc4O)[C@H](O)c3ccc(c(Cl)c3)Oc3cc2cc(c3O[C@@H]2O[C@H](CO)[C@@H](O)[C@H](O)[C@H]2O[C@H]2C[C@](C)(N)[C@H](O)[C@H](C)O2)Oc2ccc(cc2Cl)[C@H]1O [Vancomycin hydrochloride]
growth AUC normalised to DMSO control: 1.01

Cn1c(=O)c2c(ncn2CCO)n(C)c1=O [Etofylline]
growth AUC normalised to DMSO control: 1.02

Nc1cc(-c2ccncc2)c[nH]c1=O [Amrinone]
growth AUC normalised to DMSO control: 1.09

CNc1ncnc2c1ncn2[C@@H]1O[C@H](CO)[C@@H](O)[C@H]1O [N6-methyladenosine]
growth AUC normalised to DMSO control: 1.01

CC[C@]12CCCN3CCc4c(n(c5ccccc45)[C@@](O)(C(=O)OC)C1)[C@@H]32 [Vincamine]
growth AUC normalised to DMSO control: 0.98

CC(C)(C(=O)c1cccnc1)c1cccnc1 [Metyrapone]
growth AUC normalised to DMSO control: 0.991

Nc1ncnc2c1ncn2C1OC(COP(=O)(O)O)C(O)C1O (stereo not given) [Adenosine 5'-monophosphate monohydrate]
growth AUC normalised to DMSO control: 0.982

CC(C)NC[C@@H](O)COc1ccc(CC(N)=O)cc1 [(R,+) Atenolol]
growth AUC normalised to DMSO control: 0.98

CC[N+](CC)(CC(=O)Nc1c(C)cccc1C)Cc1ccccc1 [Denatonium benzoate]
growth AUC normalised to DMSO control: 1.05

N=C(N=C(N)N)N1CCOCC1 [Moroxidine hydrochloride]
growth AUC normalised to DMSO control: 1

Cc1cccc(C)c1OCC(C)N (stereo not given) [Mexiletine hydrochloride]
growth AUC normalised to DMSO control: 1.02

CCCc1nc(C)c2c(=O)nc(-c3cc(S(=O)(=O)N4CCN(CC)CC4)ccc3OCC)[nH]n12 [Vardenafil]
growth AUC normalised to DMSO control: 1.03

C[C@@H]1C[C@H]2[C@@H]3C[C@H](F)C4=CC(=O)C=C[C@]4(C)[C@@]3(Cl)[C@@H](O)C[C@]2(C)[C@H]1C(=O)COC(=O)C(C)(C)C [Clocortolone pivalate]
growth AUC normalised to DMSO control: 1.73

Nc1ccc(S(=O)(=O)Nc2ncccn2)cc1 [Sulfadiazine]
growth AUC normalised to DMSO control: 1.01

Oc1ccc(OCc2ccccc2)cc1 [Monobenzone]
growth AUC normalised to DMSO control: 0.902

CC(C)(O/N=C(\C(=O)N[C@@H]1C(=O)N2C(C(=O)[O-])=C(C[n+]3ccccc3)CS[C@H]12)c1csc(N)n1)C(=O)O [Ceftazidime pentahydrate]
growth AUC normalised to DMSO control: 0.079 (active)

COC(=O)Nc1nc2cc(C(=O)c3ccccc3)ccc2[nH]1 [Mebendazole]
growth AUC normalised to DMSO control: 0.983

CC(C)(C)NC[C@H](O)c1ccc(O)c(CO)c1 [Levalbuterol hydrochloride]
growth AUC normalised to DMSO control: 0.993

CC(C)C(=O)Nc1ccc([N+](=O)[O-])c(C(F)(F)F)c1 [Flutamide]
growth AUC normalised to DMSO control: 1.09

CCC(=O)O[C@]1(C(=O)SCF)[C@H](C)C[C@H]2[C@@H]3C[C@H](F)C4=CC(=O)C=C[C@]4(C)[C@@]3(F)[C@@H](O)C[C@@]21C [Fluticasone propionate]
growth AUC normalised to DMSO control: 0.997

NS(=O)(=O)c1cc(C(=O)O)c(NCc2ccco2)cc1Cl [Furosemide]
growth AUC normalised to DMSO control: 1

NS(=O)(=O)c1cc2c(cc1Cl)N=C(CSCc1ccccc1)NS2(=O)=O [Benzthiazide]
growth AUC normalised to DMSO control: 0.987

C#C[C@]1(O)CC[C@H]2[C@@H]3CCC4=CC(=O)CC[C@@H]4[C@H]3CC[C@@]21C [Norethindrone]
growth AUC normalised to DMSO control: 0.989
